Measured values: PubChem BioAssay AID652010 (The Scripps Research Institute Molecular Screening Center, 2013)
Hit rate of the full screen: of about 370,000 compounds, about 4,100 (1.1%) were called active. Shown is part of a subset that was picked to be rich in actives. Unmarked numbers belong to inactive results.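 Rule for the calls: active = inhibition above the mean over all tested compounds plus 3 SD (cut at about 3.6% in these data); inactive = the rest.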

Test: relief of DAX-1 repression of SF-1 activity – cell-based, luminescence, SF-1 (NR5A1), full-length DAX-1, primary screen (AID 652010);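 note: 0% = DAX-1 cells with DMSO and 100% = cells lacking DAX-1 with DMSO; higher inhibition means more luminescence from relief of DAX-1 repression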
Settings: HEK293T StAR-luciferase reporter, SF-1/DAX-1 repression relief; at 6.8 µM; hits give high values

SMILES | inhibition
CC(=O)c1nn(-c2ccc(C)cc2)cc1C(=O)c1cccc(Br)c1 | -0.24%
CC(C)(C)c1ccc(S(=O)(=O)NCC2CCN(C(=O)C(=O)c3cc4ccccc4o3)CC2)cc1 | -1.6%
COC(=O)C12C=C3CC(c4ccccc4)=C3C(=O)N1Cc1[nH]c3ccccc3c1C2 (configuration not stated) | 0.17%
C/C(=N/NC(=O)c1ccn(C)n1)c1ccncc1 | -0.02%
Cc1ccc(NC(=O)N2c3ccccc3SC2c2ccco2)c(C)c1 (configuration not stated) | -1.05%
CC(CCN1CCC(C(O)(c2ccccc2)c2ccccc2)CC1)Oc1ccc(Cl)cc1 (configuration not stated) | 0.18%
Cc1ccc(Cn2cc(COC(=O)N(C)Cc3ccccc3)nn2)cc1 | -0.12%
O=C(Nc1cc(-c2nc3ncccc3o2)ccc1Cl)c1ccco1 | -1.38%
OC(c1ccccc1)c1nc(-c2cnc3ccccc3c2)cs1 (configuration not stated) | 9.07% (active)
Cc1sc2nc(COC(=O)C(NC(=O)c3ccc(Cl)cc3Cl)C(C)C)[nH]c(=O)c2c1C (configuration not stated) | -0.03%
CCCc1cc(C(=O)Nc2ccc(Cl)cn2)cs1 | 16.1% (active)
C/C(=N\NC(=O)c1ccc(NS(=O)(=O)c2cccs2)cc1)c1ccc2ccccc2c1 | 0.35%
O=[N+]([O-])c1ccc2nc(-c3ccccn3)[nH]c2c1 | 3.65% (active)
CCCS(=O)(=O)N1CCC(C(=O)NCCc2ccc(OC)c(OC)c2)CC1 | 0.15%
O=C1Nc2ccccc2C1=NN=Cc1ccco1 | -1.23%
CC[C@]1(O)CC2CN(CCc3c([nH]c4ccccc34)[C@@](C(=O)OC)(c3cc4c(cc3OC)N(C=O)[C@H]3[C@@](O)(C(=O)OC)[C@H](OC(C)=O)[C@]5(CC)C=CCN6CC[C@]43[C@@H]65)C2)C1 (some centres not stated) | 12.9% (active)
Cc1cc(OC(=O)NCCc2ccc(F)cc2)ccc1F | -0.8%
Cc1cc(NC(=O)COc2ccccc2C#N)no1 | 4.34% (active)
O=C(O)c1ccccc1-c1ccccc1C(=O)Nc1ccccc1Br | 2.05%
CCOc1ccccc1-c1cc(C(=O)N/N=C(\C)c2cccnc2)c2ccccc2n1 | 1.24%
COC(=O)C[C@@H]1CC[C@@H]2[C@H](COc3ccc(NC(=O)c4cccc(F)c4)cc3C(=O)N2C)O1 | 0.44%
COC(=O)C(C(=O)OC)c1ccccc1NS(=O)(=O)c1cccc2ccccc12 | 0.06%
C[C@H](C(=O)N(C)c1ccccc1)[C@@H](O)c1ccc(Cl)cc1 | -0.7%
CCOc1ccc2cc(C#N)c(SCC(=O)OC)nc2c1 | 3.71% (active)

SMILES | inhibition
Cn1c(SCC(=O)c2ccccc2)ncc(C(=O)Nc2ccc(F)cc2)c1=O | 0.92%
CN1C[C@]2(C=C3CCCCC3n3c(=O)n(-c4ccccc4)c(=O)n32)N=C1NC(=O)c1ccccc1 (some centres not stated) | -0.17%
CN(CCc1ccccc1)C(=O)Cn1nc(-c2ccccc2)ccc1=O | -1.5%
CN(CCc1ccccc1)c1ccc([N+](=O)[O-])cn1 | -0.34%
CCOC(=O)c1c(NC(=S)Nc2ccccc2)sc2c1CCN(C)C2 | 0.23%
COc1ccc(C(=O)NC2CCN(C(=O)Nc3ccc(F)cc3)CC2)cc1 | -0.44%
Cc1nc2ccc(S(=O)(=O)N(C)CC(=O)NC(C)c3ccccc3)cc2s1 (configuration not stated) | -0.1%
Cc1ccnc(NC(=O)C(C)N2C(=O)c3ccccc3C2=O)c1 (configuration not stated) | -0.27%
CCOC(=O)c1c(C)[nH]c(C2=NNC(=NC(C)COC)SC2)c1C (configuration not stated) | 4.39% (active)
O=C(CSCc1ccccc1)N1CCc2ccccc21 | 3.64% (active)
CCOC(=O)N1CCN(C(=O)c2ccc3nc4cc(Cl)ccc4c(=O)n3c2)CC1 | -1.01%
COc1ccc(-c2ccc3c(n2)CCCN3S(=O)(=O)c2ccc(C)cc2)cc1 | -0.47%
Cc1cc(Br)cn2c(Cc3ccccc3C(F)(F)F)c(-c3ccc(Cl)cc3)nc12 | -1.19%
CN(CCO)c1cccc2c1S(=O)(=O)N(Cc1cn(Cc3ccc(C(F)(F)F)cc3)nn1)Cc1ccccc1O2 | -1.1%
COC(=O)C1=C(C)N(Cc2ccccc2C(F)(F)F)C(=NCc2ccc(OC)cc2)NC1c1cccc(C(F)(F)F)c1 (configuration not stated) | -2.23%
Nc1ccc(C(=O)Nc2ccccc2N)cc1 | 15.9% (active)
COc1ccc(/C=C/c2c(-c3cccc(C)c3)oc3ccc(-c4ccc5c(c4)OCO5)cc23)cc1 | -0.02%
CC(=O)C1=C(C)N(Cc2ccc(Cl)cc2)C(=S)NC1c1ccc(F)cc1 (configuration not stated) | 0.31%
Cc1ccc(OCc2nnc(SC/C=C/c3ccccc3)n2Cc2ccco2)cc1 | -0.46%
COCCCNC(=O)c1ccc(CNS(=O)(=O)c2ccc(NC(C)=O)cc2)cc1 | -0.22%
CC1(C)NC(=O)N(CC(=O)N2CCN(S(=O)(=O)c3ccccc3F)CC2)C1=O | -1%
Cc1cc(C)cc(NC(=O)NC2CCCCCCC2)c1 | 3.33%
COC(=O)[C@]12C[C@H](CC(=O)NCc3ccccc3)C(=O)N(CCC3=CCCCC3)C1=C[C@H](C(C)(C)C)O[C@@H]2C | -0.82%
